# An excerpt weighted towards active compounds, which were near 2.4% of everything screened.
# POLI inh – qHTS for Inhibitors of Polymerase Iota | Pol iota fluorescent replication assay, 10 min | Potency, µM (top dose mostly 115 µM), for the others: at the top dose activity, negative = inhibition, actives largely listed as inhibitors | DNA polymerase iota (Homo sapiens), Q9UNA4 | 390,000 tested, 1% active; further: potency means the concentration at half of the fitted maximal effect
#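 Pol iota at 10 nM preincubated 15 min with compounds at room temperature; reaction started with fluorescent substrate, 50 nM final. Fluorescence read kinetically at 0 and 10 min; buffer-only wells as negative control.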
# GLS inhibitor – qHTS for Inhibitors of Glutaminase (GLS). 410,000 tested, 0.21% active. GLS enzymatic activity, qHTS titration. Potency, µM (titrated, usually from 45.5 µM), for the others: top-dose activity change, negative = inhibition, actives largely listed as inhibitors. Glutaminase kidney isoform, mitochondrial (Homo sapiens), O94925; further: potency means the concentration at half of the fitted maximal effect; on the % scale 0 is the no-effect control and ±100 the full control effect
# Target sequence (O94925 whole entry, looked up, canonical isoform): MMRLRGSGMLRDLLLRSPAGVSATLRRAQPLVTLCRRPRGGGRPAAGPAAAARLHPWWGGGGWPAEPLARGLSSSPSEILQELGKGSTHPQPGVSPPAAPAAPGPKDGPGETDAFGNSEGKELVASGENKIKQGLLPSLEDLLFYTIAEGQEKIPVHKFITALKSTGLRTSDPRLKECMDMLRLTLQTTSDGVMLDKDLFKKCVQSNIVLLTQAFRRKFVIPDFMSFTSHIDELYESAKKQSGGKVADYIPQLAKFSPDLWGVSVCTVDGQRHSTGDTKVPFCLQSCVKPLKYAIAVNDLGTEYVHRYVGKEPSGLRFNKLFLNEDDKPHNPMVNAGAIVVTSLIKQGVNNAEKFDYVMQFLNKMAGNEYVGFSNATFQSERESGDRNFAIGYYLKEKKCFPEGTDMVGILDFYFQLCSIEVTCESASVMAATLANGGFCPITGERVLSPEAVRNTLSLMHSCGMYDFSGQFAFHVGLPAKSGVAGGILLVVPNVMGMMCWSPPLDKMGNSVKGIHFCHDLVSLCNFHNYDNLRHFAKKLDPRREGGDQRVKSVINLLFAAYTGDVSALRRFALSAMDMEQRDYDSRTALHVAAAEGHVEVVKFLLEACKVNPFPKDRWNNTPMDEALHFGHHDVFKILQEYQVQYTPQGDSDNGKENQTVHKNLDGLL
#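 Enzyme dispensed in phosphate buffer (45 mM, pH 8.2, 0.02% Tween-20), compounds pinned in, then 1 mM L-glutamine solution and the glutamate oxidase–HRP–Amplex Red mix added; fluorescence read immediately and again after 30 min at room temperature.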
# KAT2A inh – qHTS Assay for Inhibitors of GCN5L2. AID 504327, 2011. GCN5L2 HAT assay, ThioGlo1 CoA-SH fluorescence. Potency, µM (top dose mostly 58.9 µM), for the others: at the highest dose activity change, negative = inhibition, usual class: inhibitors. 390,000 tested, 0.21% active; further: potency means the concentration at half of the fitted maximal effect; on the % scale 0 is the no-effect control and ±100 the full control effect
#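 Preincubate 20nM GCN5L2 with compound 15 min, RT → add 50uM ThioGlo1 + 75uM H3(1-25) + 70uM acetyl-CoA → read fluorescence 0 and 20 min. Primary qHTS; fluorescent artifacts likely.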
# Pol kappa inh-1 – qHTS for Inhibitors of Polymerase Kappa; purified Pol kappa, fluorescent DNA synthesis assay, 10 min; Potency, µM (top dose mostly 107 µM), for inactives: at the top dose activity, negative = inhibition, most hits filed as inhibitors; 400,000 tested, 0.53% active; AID 588579, 2011; further: potency means the concentration at half of the fitted maximal effect; on the % scale 0 is the no-effect control and ±100 the full control effect
#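 10 nM Pol kappa was preincubated with compounds for 15 min at room temperature. Reaction started with 50 nM (final) substrate. Fluorescence read kinetically at 0 and 10 min.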
# Pol eta inh-1 – qHTS for Inhibitors of Polymerase Eta. recombinant Pol eta, fluorescent DNA replication assay. Potency, µM (top dose mostly 114 µM), inactives show at the highest dose activity change, negative = inhibition, most hits filed as inhibitors. 390,000 tested, 1.2% active; further: potency means the concentration at half of the fitted maximal effect; on the % scale 0 is the no-effect control and ±100 the full control effect
#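 Pol eta (10 nM) was preincubated with compounds for 15 min at room temperature, after which fluorescent replication substrate (50 nM final) was added to start the reaction. Fluorescence was read kinetically at 0 and 10 min.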
# POLB inh – qHTS Assay for Inhibitors of DNA Polymerase Beta; P06746; Pol beta primer extension/strand displacement, fluorescence kinetic; Potency, µM (titrated, usually from 114 µM), without a hit: at the highest dose activity change, negative = inhibition, usual class: inhibitors; 340,000 tested, 1.3% active; further: potency means the concentration at half of the fitted maximal effect; on the % scale 0 is the no-effect control and ±100 the full control effect
#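 Enzyme-only controls used 10 nM Pol beta; buffer lacking enzyme served as negative control. Compound preincubated 15 min, then 50 nM substrate added; 0 and 10 min reads at room temperature.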
# GALK confirm – Confirmation Assay for Inhibitors of Human Galactokinase (GALK). 150 tested, 70% active. purified GALK, Kinase-Glo ATP depletion luminescence. Potency, µM (top dose mostly 115 µM), without a hit: at the highest dose activity, negative = inhibition, usual class: inhibitors. shares compounds with Pol eta inh-1
# Redox cycling – Confirmatory Assay for Inhibitors of Human Galactokinase (GALK): Phenol-HRP redox assay counterscreen | shares compounds with Pol eta inh-1 | Phenol red-HRP H2O2 redox cycling, absorbance 600 nm | Potency, µM (titrated, usually from 115 µM), for the others: at the highest dose activity change, negative = H2O2 signal, most hits filed as inhibitors | 150 tested, 40% active
# HEK293 viability – Secondary Assay for Inhibitors of Human Galactokinase (GALK): HEK-293 Cell Viability Assay. shares compounds with Pol eta inh-1. HEK-293 viability, ATP luminescence (CellTiter-Glo), 24/48 h. Potency, µM (doses to about 46.1 µM), for the others: at the top dose activity change, negative = cytotoxicity, actives largely listed as inhibitors. 170 tested, 10% active. AID 2547, 2010; further: potency means the concentration at half of the fitted maximal effect; on the % scale 0 is the no-effect control and ±100 the full control effect
# Pol kappa inh-2 – qHTS for Inhibitors of Polymerase Kappa: Confirmatory Assay for Cherry-picked Compounds; shares compounds with Pol eta inh-1; purified Pol-kappa, fluorescent strand-displacement substrate; Potency, µM, most hits filed as inhibitors; 920 tested, 76% active; AID 720501, 2013; further: potency means the concentration at half of the fitted maximal effect
# Pol eta inh-2 – qHTS for Inhibitors of Polymerase Eta: Confirmatory Assay for Cherry-picked Compounds; shares compounds with Pol eta inh-1; 2,600 tested, 64% active; Pol eta primer extension, TAMRA/BHQ fluorescence, 10 min; Potency, µM, most hits filed as inhibitors; further: potency means the concentration at half of the fitted maximal effect
# Active calls of the source: *; ? = inconclusive; nt = not tested or not shown; ! = not confirmed by another sample; [ ] = remark or other dose. The call rests on the fitted dose curve; in most records, active means well fitted curve in the direction sought with a large enough effect; inconclusive means small, poorly fitted or top-dose-only effect, or another doubt; inactive means no such curve, though single readings can be large; an effect the other way counts as inactive or inconclusive.
SMILES,POLI inh,GLS inhibitor,KAT2A inh,Pol kappa inh-1,Pol eta inh-1,POLB inh,Pol eta inh-2,others
CCOc1ccc(C(=O)c2cn(CC(=O)Nc3cc(OC)cc(OC)c3)c3ccc(F)cc3c2=O)cc1,?,-8%,-13%,-15%,?,14µM*,nt,Pol kappa inh-2=?
CC(C)(C)C1CCc2oc3ccc(NS(=O)(=O)c4ccc(C(=O)O)cc4)cc3c2C1 (stereo not given),?,5%,?,?,?,?,nt,Pol kappa inh-2=?
c1ccc(CN2CCN(CCCNc3ccc4nnc(-c5ccccc5)n4n3)CC2)cc1,?,-3%,-5%,?,-10%,15%,nt,
CC(=O)Nc1ccc2nc3c(=O)n(C)c(=O)n(C)c3nc2c1,10µM*,105%,?,?,35µM*,?,85*,
COc1ccc(-n2nnc3c(=O)n(CC(=O)N4CCC(C)CC4)cnc32)cc1,17%,1%,-2%,10%,-5%,-7%,nt,GALK confirm=-5%;Redox cycling=1%;HEK293 viability=-5%
CC(C)(C)n1ncc2c(=O)n(Cc3cc(F)c(F)cc3Cl)cnc21,9%,nt,nt,8%,nt,nt,nt,
O=[N+]([O-])c1cc(Br)cc(C=Nc2ccc3c(c2)OCO3)c1O,?,5%,-8%,?,79µM*,25µM*,76*,
CN(CCOc1ccccc1)C(=O)CCc1nc2sc3c(c2c(=O)[nH]1)CCCC3,25µM*,3%,-21%,-35%,?,?,?,
CC(=O)c1cccc(-c2ccc3c(=O)[nH]c(Nc4ccccc4)cc3c2)c1,?,5%,nt,?,20µM*,nt,76*,
Cc1ccc(C)c(Cn2nnc3c(=O)[nH]c(C(=O)NCc4ccco4)nc32)c1,22µM*,-3%,-4%,89µM*,32µM*,4%,76*,
CC1(C)OC(=O)C2(Cc3ccccc3N3CCC(c4ccccc4)CC32)C(=O)O1 (stereo not given),-11%,nt,nt,5%,nt,nt,nt,
COc1ccc2nc(-c3ccccc3)cc(C(=O)OCC(=O)N3CCCCC3)c2c1,?,-8%,?,-39%,?,nt,nt,
CCOc1ccc(NC(=O)c2c(NCc3sccc3C)sc3c2CCCCC3)cc1,?,11%,?,7%[60.1 µM],-15%,?,nt,
CN(c1ccc(Cl)cc1)S(=O)(=O)c1nnc(NC(=O)c2ccco2)s1,?,1%,-13%,?,?,?,?,Pol kappa inh-2=?
O=C(CN1C(=O)/C(=C/c2ccco2)SC1=S)NC1CCS(=O)(=O)C1 (stereo not given),?,?,-14%,?,13µM*,?,60*,
CCc1ccccc1Nc1nn2c(=O)c3ccc(C(=O)NCc4ccccc4Cl)cc3nc2s1,?,-11%,-18%,-24%,4%,7%,nt,
Cc1cc(C)nc(Nc2nc3ccccc3o2)n1,19%,-13%,-5%,-6%,2%,16%,nt,
Cc1cc(C)cc(Nc2cc(C(=O)NC3CCCCC3)c3ccccc3n2)c1,-2%,1%,-2%,-7%,-28%,14%,nt,
S=C(NCc1ccco1)NCc1ccco1,?,-12%,nt,?,?,nt,?,
O=C(O)c1ccc(COCC(F)(F)C(F)F)o1,-16%,1%,-4%,-24%,18µM*,28µM*,?,
C/C(=N\Nc1ccc(Cl)c(C(=O)O)c1)c1cccs1,?,?,-19%,?,18µM*,14µM*,30*,
O=C(O)c1ccc(CSc2nnnn2-c2ccc(F)cc2)cc1,-11%,-3%,-2%,-16%,-3%,-2%,nt,
Cc1ccc(C(c2ccc(C)o2)c2cccc([N+](=O)[O-])c2O)o1,?,9%,-4%,?,18µM*,?,85*,
Cc1ccc(O)c(NC(=O)c2ccc(Br)c(S(=O)(=O)N3CCCCC3)c2)c1,-15%,20%,-19%,-21%,-13%,4%,nt,
CC(C)CNc1nc(Oc2ccc(OCC(N)=O)nn2)nc(N2CCOCC2)n1,7%,0%,-1%,-4%,5%,9%,nt,
Cc1nc(Nc2nc3ccccc3o2)nc2c1C(=O)CC(C)(C)C2,nt,nt,nt,nt,nt,nt,nt,HEK293 viability=-6%
CN(Cc1ccccc1)C(=O)C1CCN(S(=O)(=O)c2ccc3nc4c(c(C(=O)O)c3c2)CCCC4)CC1,?,1%,-19%,79µM*,28µM*,28µM*!,?,

# Compound activity: PubChem BioAssay, National Center for Advancing Translational Sciences (NCATS)
